Assay [1] is described as follows: compounds binding Alexa647 anti-His antibody – biochemical, small-molecule microarray, 635 nm fluorescence, artefact control for SMM control protein annotation, primary screen (AID 1128).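 Also: score merges feature fluorescence with signal-to-noise for each printed compound spot.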 The settings on record: higher = more signal.
In assay [2] the test system is Human papillomavirus type 1a E7 protein (residues 1-88). Description: HPV1a E7 small-molecule binders, primary screen, biochemical, small-molecule microarray, residues 1-88, 635 nm (AID 1129). The note with it: small-molecule microarray binding, fluorescence 635 nm; higher = more signal.
The target of assay [3] is Focal adhesion kinase 1 (Homo sapiens) (UniProt Q05397). Briefly: PTK2 protein binding on printed compound slides – biochemical, small-molecule microarray, 635/667 nm fluorescence, BSA, DTT, primary screen (AID 1130).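 Also: composite of spot emission at 667 nm and signal to noise over triplicate slides.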 The settings on record: 635 nm fluorescence, higher = more signal.
For assay [4], the system named is Fibrinogen (Alexa647-labelled). Briefly: Alexa647-fibrinogen binding to printed small molecules – biochemical, small-molecule microarray, 635/667 nm fluorescence, artefact control for SMM control-protein annotation, profiling panel (AID 1131).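 Also: z-score merges 667 nm fluorescence with per-spot signal-to-noise over triplicate slides.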 The note with it: fibrinogen-A647 binding fluorescence, higher = more signal.
The target in assay [5] is Follistatin (Homo sapiens) (UniProt P19883). Briefly: FST protein binding to printed compounds – biochemical, small-molecule microarray, 635/667 nm fluorescence, primary screen (AID 1132). The settings on record: 635 nm fluorescence, higher = more signal.
In assay [6] the target is Fibroblast growth factor 2 (Homo sapiens) (UniProt P09038). Briefly: basic fibroblast growth factor binding to printed compounds – biochemical, small-molecule microarray, 635/667 nm fluorescence, primary screen (AID 1133). The note with it: FGF2, fluorescence 635/667, higher = more signal.
Assay [7] is described as follows: JC-1 mitochondrial potential readout, lung cancer cells – cell-based, A549, JC-1 fluorescence, basal, 24 h, 100 nL, profiling panel (AID 1138).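 Also: A549 lung adenocarcinoma cells under basal conditions with no added stimulus; test concentration not given here.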 The note with it: higher = more signal.
The test system of assay [8] is Lefty1. Description: Lefty1 protein binding to printed compounds – biochemical, small-molecule microarray, 635/667 nm fluorescence, primary screen (AID 1139). The settings on record: fluorescence 635/667, higher = more signal.
The subject of assay [9] is wheat germ agglutinin (Triticum aestivum), Alexa647-labelled. Description: Alexa647-WGA lectin binding to printed small molecules – biochemical, small-molecule microarray, 635/667 nm fluorescence, artefact control for SMM control-protein annotation, profiling panel (AID 1140).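 Also: score merges 667 nm feature emission with signal to noise over triplicate slides.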 The settings on record: WGA-A647 binding, 635 nm fluorescence, higher = more signal.
Assay [10] concerns the target Luciferin 4-monooxygenase (Photinus pyralis) (UniProt P08659). Description: inhibition of purified Photinus pyralis luciferase – biochemical, luminescence, purified enzyme, 2006 set, primary screen (AID 1141).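 Also: cell-free assay with purified firefly luciferase at 100 ng per well in PBS; test concentration not given here.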 The settings on record: purified firefly luciferase, SteadyGlo luminescence, 30 min; higher = more signal, called active from +8 up or from −8 down.
The test system of assay [11] is Wnt5a (protein binding on small-molecule microarray). Description: small molecules binding Wnt5a protein – biophysical, small-molecule microarray, 635/667 nm fluorescence, primary screen (AID 1142).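 Also: fluorescence read at 667 nm with signal to noise per printed feature.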 The note with it: 635 nm fluorescence, higher = more signal.
The nature of assay [12]: ATP-based viability of Huh7 replicon cells – cell-based, CellTiter-Glo luminescence, basal, 48 h, cytotoxicity control for HCV replication inhibitor project, primary screen (AID 1143).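 Also: Huh7 hepatoma cells carrying a hepatitis C replication reporter with no stimulus; test concentration not given here.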 The settings on record: higher = more signal, called active from +8 up or from −8 down. In general terms: Replicon systems follow genome replication, usually without infectious particles.
Assay [13] in a line: Pseudomonas biofilm growth suppression – PAO1 strain, BacTiter-Glo luminescence, LB-PBS, primary screen (AID 1144). The settings on record: P. aeruginosa PAO1 biofilm, 12 h, higher = more signal.
Assay [14] can be described thus: basal CRE-LacZ reporter activity in PC12 – cell-based, unstimulated, primary screen (AID 1145). The settings on record: no forskolin, luminescence, 4.5 h, higher = more signal, called active from +8 up or from −8 down.
A short description of assay [15]: forskolin-driven CRE-LacZ activity in PC12 – cell-based, CRE-LacZ reporter, forskolin-stimulated, primary screen (AID 1146).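 Also: PC12 cells with 6xCRE LacZ reporter stimulated by forskolin 10 µM; beta-galactosidase reporter signal reflecting CREB driven transcription.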 The settings on record: luminescence, 4.5 h, higher = more signal, called active from +8 up or from −8 down.
Assay [16] addresses Streptavidin (Streptomyces avidinii) (UniProt P22629). Briefly: compounds binding control protein streptavidin – biophysical, small-molecule microarray, 635/667 nm fluorescence, artefact control for SMM compound annotation, primary screen (AID 1147).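 Also: signal reflects streptavidin binding to arrayed compounds as a control protein.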 The settings on record: higher = more signal.
The nature of assay [17]: probe aInhba binding on compound microarray – biochemical, small-molecule microarray, 635/667 nm fluorescence, primary screen (AID 1148).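 Also: score merges 667nm spot fluorescence with signal-to-noise for antibody binding to printed compounds.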 The note with it: higher = more signal.
Assay [18] deals with Torsin-1A (Homo sapiens) (UniProt O14656). Briefly: TOR1A wild-type binding on microarray – cell lysate, small-molecule microarray, lysate, 635/667 nm, primary screen (AID 1149). The settings on record: COS7 hTOR1A-WT lysate, 635 nm fluorescence, higher = more signal.
The target is the same in assay [19]. Description: torsin A mutant lysate binding on microarrays – cell lysate, small-molecule microarray, COS7 lysate, 635/667 nm fluorescence, primary screen (AID 1150).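 Also: score pools 667 nm emission and signal to noise measuring lysate protein binding.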 The note with it: COS7 hTOR1A mutant lysate, 635 nm fluorescence, higher = more signal.
Assay [20] concerns Sonic hedgehog protein (Shh). Description: Sonic hedgehog microarray binding compounds – biochemical, small-molecule microarray, 635/667 nm fluorescence, primary screen (AID 1151).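 Also: Shh protein binding to compounds spotted on small-molecule microarray slides; score combines spot fluorescence intensity with signal-to-noise across triplicate slides.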 The note with it: 635 nm fluorescence, higher = more signal.

Calls of active or inactive are those of the source. Unless noted, no rule for the calls is given here.

Sequence of Fibroblast growth factor 2 (Homo sapiens) (P09038 whole entry, looked up): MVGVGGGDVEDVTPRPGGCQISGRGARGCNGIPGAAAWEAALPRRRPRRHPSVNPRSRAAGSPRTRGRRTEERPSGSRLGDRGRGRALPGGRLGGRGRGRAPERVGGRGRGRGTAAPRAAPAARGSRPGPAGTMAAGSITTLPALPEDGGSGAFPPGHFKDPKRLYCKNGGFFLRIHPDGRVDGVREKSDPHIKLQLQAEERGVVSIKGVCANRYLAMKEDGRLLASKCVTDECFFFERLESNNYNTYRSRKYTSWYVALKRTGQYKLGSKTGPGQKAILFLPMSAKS
Sequence of Luciferin 4-monooxygenase (Photinus pyralis) (P08659 whole entry, looked up): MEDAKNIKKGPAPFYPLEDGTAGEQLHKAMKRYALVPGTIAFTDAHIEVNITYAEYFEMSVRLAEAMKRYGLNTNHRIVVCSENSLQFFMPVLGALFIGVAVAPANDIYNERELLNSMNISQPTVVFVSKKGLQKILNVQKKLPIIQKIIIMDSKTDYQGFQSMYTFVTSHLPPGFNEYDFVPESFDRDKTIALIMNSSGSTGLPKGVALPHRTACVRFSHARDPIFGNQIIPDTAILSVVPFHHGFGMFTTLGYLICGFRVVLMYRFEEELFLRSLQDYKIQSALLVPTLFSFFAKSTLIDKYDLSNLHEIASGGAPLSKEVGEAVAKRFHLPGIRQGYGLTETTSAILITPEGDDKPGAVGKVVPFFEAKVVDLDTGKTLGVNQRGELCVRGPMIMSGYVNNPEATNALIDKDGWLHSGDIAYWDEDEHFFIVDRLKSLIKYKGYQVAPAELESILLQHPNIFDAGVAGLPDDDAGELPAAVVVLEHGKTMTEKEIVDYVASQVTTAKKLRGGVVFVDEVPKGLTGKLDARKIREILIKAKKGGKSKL
Sequence of Torsin-1A (Homo sapiens) (O14656 whole entry, looked up): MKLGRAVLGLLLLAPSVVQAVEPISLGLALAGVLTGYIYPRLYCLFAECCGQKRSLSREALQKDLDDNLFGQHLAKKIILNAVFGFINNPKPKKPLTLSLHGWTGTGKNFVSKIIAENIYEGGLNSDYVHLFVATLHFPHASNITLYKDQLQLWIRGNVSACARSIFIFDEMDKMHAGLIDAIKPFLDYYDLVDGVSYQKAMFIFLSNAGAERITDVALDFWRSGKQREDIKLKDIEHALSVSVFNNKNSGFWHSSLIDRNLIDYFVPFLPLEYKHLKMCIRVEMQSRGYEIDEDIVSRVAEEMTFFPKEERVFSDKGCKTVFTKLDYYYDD
Sequence of Streptavidin (Streptomyces avidinii) (P22629 whole entry, looked up): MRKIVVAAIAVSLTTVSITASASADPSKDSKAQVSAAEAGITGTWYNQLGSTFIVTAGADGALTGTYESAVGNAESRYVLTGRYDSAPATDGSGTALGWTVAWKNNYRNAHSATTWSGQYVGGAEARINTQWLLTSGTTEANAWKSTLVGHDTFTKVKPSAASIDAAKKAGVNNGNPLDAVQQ
Sequence of Follistatin (Homo sapiens) (P19883 whole entry, looked up): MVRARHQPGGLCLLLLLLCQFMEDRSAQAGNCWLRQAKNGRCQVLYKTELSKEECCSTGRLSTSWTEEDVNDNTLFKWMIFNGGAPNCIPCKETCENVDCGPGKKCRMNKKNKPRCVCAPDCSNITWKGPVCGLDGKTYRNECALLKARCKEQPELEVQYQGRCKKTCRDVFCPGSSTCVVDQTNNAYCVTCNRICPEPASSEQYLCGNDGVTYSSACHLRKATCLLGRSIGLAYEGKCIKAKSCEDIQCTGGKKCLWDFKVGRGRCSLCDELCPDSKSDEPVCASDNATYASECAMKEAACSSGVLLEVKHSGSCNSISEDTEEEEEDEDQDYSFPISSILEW
Sequence of Focal adhesion kinase 1 (Homo sapiens) (Q05397 whole entry, looked up): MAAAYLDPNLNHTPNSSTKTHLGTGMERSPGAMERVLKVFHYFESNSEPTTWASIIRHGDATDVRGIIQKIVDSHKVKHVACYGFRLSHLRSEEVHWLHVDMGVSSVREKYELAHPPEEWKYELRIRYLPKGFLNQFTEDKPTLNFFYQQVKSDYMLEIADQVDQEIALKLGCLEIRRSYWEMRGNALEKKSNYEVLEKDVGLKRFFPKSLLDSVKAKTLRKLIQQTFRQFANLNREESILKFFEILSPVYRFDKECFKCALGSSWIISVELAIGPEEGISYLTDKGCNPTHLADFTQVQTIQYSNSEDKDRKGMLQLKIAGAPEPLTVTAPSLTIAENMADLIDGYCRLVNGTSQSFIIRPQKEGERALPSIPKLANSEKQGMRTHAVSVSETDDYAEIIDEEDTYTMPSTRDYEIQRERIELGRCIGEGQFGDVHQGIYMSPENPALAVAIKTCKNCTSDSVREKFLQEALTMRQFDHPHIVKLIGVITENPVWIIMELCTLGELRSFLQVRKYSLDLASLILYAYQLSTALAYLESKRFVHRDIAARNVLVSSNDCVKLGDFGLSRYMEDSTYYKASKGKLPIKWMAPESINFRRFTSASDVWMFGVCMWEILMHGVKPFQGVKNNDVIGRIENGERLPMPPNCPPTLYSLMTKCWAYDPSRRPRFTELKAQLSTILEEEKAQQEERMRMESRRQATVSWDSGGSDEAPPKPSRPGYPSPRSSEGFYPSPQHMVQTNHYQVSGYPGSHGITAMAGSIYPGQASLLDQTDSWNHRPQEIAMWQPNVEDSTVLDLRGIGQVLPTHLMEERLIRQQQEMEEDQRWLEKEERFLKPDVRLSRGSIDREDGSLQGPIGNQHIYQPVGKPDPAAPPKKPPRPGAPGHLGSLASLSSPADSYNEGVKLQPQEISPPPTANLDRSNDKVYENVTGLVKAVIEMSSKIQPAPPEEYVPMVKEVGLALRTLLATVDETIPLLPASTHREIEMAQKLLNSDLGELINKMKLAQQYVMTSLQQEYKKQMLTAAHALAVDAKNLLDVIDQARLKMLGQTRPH

As to `CS(=O)(=O)CCOC(=O)C1=CC(c2ccc(CO)cc2)=CC(C2CC2)N(Cc2cc3c(cc2Br)OCO3)C=C1C(=O)OCCS(C)(=O)=O` (stereo not given), the composite z-score in assay [1] is 1.92; in assay [2], 1.21; in [3], 0.608; in assay [4], 0.896; in assay [5] it was 0.678; in assay [6], 0.763. Also, the composite z-score is 1.09 in assay [8]; 0.953 in assay [9]; 0.377 in assay [11]; 1.54 in assay [16]; -0.0645 in [17]; 0.0194 in assay [18]. In addition, the results for the composite z-score in assay [19] and in [20] were 1.45 and 0.595, respectively. The z-score is 2.44 in [7]; -1.51 (inactive) in [10]; -3.38 (inactive) in assay [12]; -0.992 (inactive) in assay [13]; 5.81 (inactive) in assay [14]; -2.41 (inactive) in assay [15].

In the case of `CS(=O)(=O)CCOC(=O)C1=CC(CCCO)=CC(c2cccs2)N(Cc2cc3c(cc2Br)OCO3)C=C1C(=O)OCCS(C)(=O)=O` (stereo not given), the composite z-score is 1.16 in assay [1]; 1.21 in assay [2]; 1.11 in [3]; 1.01 in assay [4]; 1.28 in assay [5]; 0.564 in assay [6]. The composite z-score in assay [8] was 1.22; in [9] it was 1.05; in [11], 0.567; in [16], 2.16; in assay [17] it was 0.086; in assay [18] it was 1.3. In addition, the composite z-score in [19] amounted to 1.16; in assay [20], 0.759. Further, the z-score in assay [7] was 1.26; in assay [10], -1.16 (inactive); in [12], -1.26 (inactive); in assay [13], 0.00546 (inactive); in assay [14], -0.583 (inactive); in [15] it was 0.72 (inactive).

Regarding `CC(c1ccccc1)C(O)C1C=CC2C(=O)NC(=O)C2N1Nc1ccccn1` (stereo not given), the composite z-score in assay [1] is 1.28; in [2], 0.997; in [3], -0.0073; in assay [4], 0.675; in assay [5], 1.12; in assay [6], 0.458. The composite z-score in assay [8] is 0.335; in assay [9], 0.528; in assay [11], 0.211; in [16], 0.0932; in [17] it was 0.0906; in assay [18] it was 0.763. Also, the figures for the composite z-score in assay [19] and in assay [20] were 0.197 and 0.341, respectively. Besides, the z-score was 0.845 in assay [7]; -1.64 (inactive) in assay [10]; 1.25 (inactive) in [12]; -1.1 (inactive) in [13]; -0.329 (inactive) in assay [14]; -1.03 (inactive) in assay [15].

For `CC(=O)Nc1cc(Br)ccc1C(=O)O`, the composite z-score in assay [1] was 0.0952; in assay [2], 0.747; in [3], -0.0817; in assay [4], 0.805; in assay [5] it was 0.0564; in assay [6], -0.129. Besides, the composite z-score is -0.0658 in assay [8]; 0.625 in assay [9]; -0.129 in assay [11]; 0.254 in assay [16]; 0.0658 in assay [17]; 1.46 in [18]. Also, the composite z-score in assay [19] is 0.0517; in assay [20], -0.402. Further, the z-score in assay [7] is 0.204; in assay [10] it was -0.592 (inactive); in assay [12], 0.0092 (inactive); in assay [13], 0.307 (inactive); in assay [14] it was -0.141 (inactive); in assay [15], 0.151 (inactive).

For the molecule `CC(C)N1C(=O)C[C@@](C(=O)NCc2ccccc2)(c2ccc([N+](=O)[O-])cc2)[C@H]1c1ccc(CO)cc1`, the composite z-score in assay [1] was 2.58; in assay [2], 1; in assay [3] it was 0.159; in assay [4], -0.511; in assay [5] it was 0.692; in [6], 0.118. The composite z-score in assay [8] was 0.119; in assay [9], 0.549; in assay [11], -0.214; in assay [16], -0.939; in assay [17], 0.0275; in assay [18], 1.35. Besides, the composite z-score was 0.529 in assay [19] and 0.235 in [20]. Further, the z-score was 0.316 in [7]; 0.982 (inactive) in assay [10]; -1.5 (inactive) in [12]; -0.936 (inactive) in assay [13]; 1.03 (inactive) in assay [14]; -0.703 (inactive) in [15].

Values taken from PubChem BioAssay.
